Measured values reported in PubChem BioAssay (Tox21).
Records with an inconclusive call do not appear. Calls of active or inactive are those of the source. Calls follow the shape of the dose curve; as a rule, active = well fitted curve in the direction sought with a large enough effect in the repeat runs; inconclusive = weak or mixed curves; inactive = no such curve, though single readings can be large; an effect the other way counts as inactive or inconclusive. Where a SMILES comes first, the peptide text is derived from it.

What was measured:
[1] = A CellTox Green Cytotoxicity Assay to monitor cytotoxicity in HepG2 cells - 24 hour (AID 1224878); also: nearly all actives have a fitted effect of over 45% in size
How it was run: (§1)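 Cells and non-lytic dye reagent are dispensed together (600 HepG2 cells/well) and incubated 5 h before DMSO compound transfer. Kinetic fluorescence is then recorded in the same wells during 40 h at 37 C.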

[2] = qHTS RealTime-Glo MT Cell Viability Assay in HEK293 cells - 0 hour (AID 1224880); also: top concentration of the series differs between compounds; nearly all actives have a fitted effect of over 45% in size
How it was run: (§2)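 Real-time viability in HEK293: signal arises when living cells convert a prosubstrate for NanoLuc in the medium, so luminescence tracks viable cell number. Compound (23 nL, DMSO) added 5 h post-seeding; kinetic reads at 0–40 h, 37 C.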

[3] = A CellTox Green Cytotoxicity Assay to monitor cytotoxicity in HEK293 cells - 32 hour (AID 1224881); also: nearly all actives have a fitted effect of over 40% in size
How it was run: (§3)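 Cells (HEK293, 600/well) and dye reagent are dispensed together. After 5 h at 37 C, 23 nL compound is pinned in. Plates stay at 37 C for 40 h with fluorescence read at 0h, 8h, 16h, 24h, 32h and 40h.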

[4] = A CellTox Green Cytotoxicity Assay to monitor cytotoxicity in HepG2 cells - 0 hour (AID 1224882); also: nearly all actives have a fitted effect of over 35% in size
How it was run: as §1

[5] = A CellTox Green Cytotoxicity Assay to monitor cytotoxicity in HEK293 cells - 8 hour (AID 1224884); also: nearly all actives have a fitted effect of over 35% in size
How it was run: as §3

[6] = qHTS RealTime-Glo MT Cell Viability Assay in HepG2 cells - 16 hour (AID 1224885); also: nearly all actives have a fitted effect of over 50% in size
How it was run: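 Real-time, nonlytic viability: 600 HepG2 cells/well mixed with NanoLuc enzyme plus prosubstrate; 5 h settle, compound (DMSO) added by pintool; luminescence monitored over 40 h at 37 C.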

[7] = qHTS RealTime-Glo MT Cell Viability Assay in HEK293 cells - 24 hour (AID 1224886); also: top concentration of the series differs between compounds; nearly all actives have a fitted effect of over 50% in size
How it was run: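 Cells + reagent dispensed (600 cells/well, HEK293) → 5 h at 37 C/5% CO2 → 23 nL compound in DMSO pinned → 40 h at 37 C → luminescence read at 0, 8, 16, 24, 32, 40 h.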

[8] = qHTS RealTime-Glo MT Cell Viability Assay in HEK293 cells - 8 hour (AID 1224887); also: top concentration of the series differs between compounds; nearly all actives have a fitted effect of over 50% in size
How it was run: as §2

[9] = A CellTox Green Cytotoxicity Assay to monitor cytotoxicity in HepG2 cells - 40 hour (AID 1224879); also: nearly all actives have a fitted effect of over 40% in size
How it was run: as §1

[10] = A CellTox Green Cytotoxicity Assay to monitor cytotoxicity in HepG2 cells - 32 hour (AID 1224883); also: nearly all actives have a fitted effect of over 50% in size
How it was run: as §1

Measured: Potency

CN(C)C(C)(C)CO
not listed: [9] | [10]
inactive: all other assays above

CCC(=O)Oc1ccc2c(c1)CC[C@@H]1[C@@H]2CC[C@@]2(C)[C@H]1C[C@@H](OC(=O)CC)[C@@H]2OC(=O)CC
not listed: [1] | [4]
inactive: all other assays above

CC(=O)CCC1=C(C)CCCC1(C)C
inactive: [2] | [3] | [5] | [6] | [7] | [8]

CCCCC1CCC(O)CC1 (stereo unspecified)
not listed: [9]
inactive: all other assays above

C=CCCCCCCCCC(=O)OCCCC
not listed: [1] | [9] | [10]
inactive: all other assays above

OCC1CCC(CO)CC1 (stereo unspecified)
not listed: [9]
inactive: all other assays above

CCCCCCCCCCCCCCC(=O)NC(CO)CCCCCCCCCCCCCC (stereo unspecified)
not listed: [9] | [10]
inactive: all other assays above

Nc1nc(-c2ccccc2)c(Br)c(=O)[nH]1
not listed: [1] | [9]
inactive: all other assays above

CC1CC(=O)CC(C)(C)C1 (stereo unspecified)
not listed: [9] | [10]
inactive: all other assays above

CC(=O)N[C@@H](CO)C(=O)N[C@@H](CC(=O)O)C(=O)N[C@@H](CCCCN)C(=O)N1CCC[C@H]1C(=O)O (Ac-SDKP-OH)
not listed: [4] | [9]
inactive: all other assays above

CCCCCCCCCCCCCBr
inactive: [1] | [3] | [4] | [10] | [5] | [6]

COC(=O)CCCCC(=O)O
not listed: [9] | [10]
inactive: all other assays above

C=CCCCC
not listed: [4] | [9]
inactive: all other assays above

Fc1ccccc1
not listed: [9]
inactive: all other assays above

C=C(C)c1cccc(C(C)(C)N=C=O)c1
not listed: [4] | [9]
inactive: all other assays above

c1ccc2c(CC3=NCCN3)cccc2c1
not listed: [4] | [9]
inactive: all other assays above

CC(C)CO
not listed: [3] | [9]
inactive: all other assays above

CCCc1ccc(O)cc1
not listed: [1] | [9] | [10]
inactive: all other assays above

Cc1ccc(C)c([N+](=O)[O-])c1
not listed: [9] | [10]
inactive: all other assays above

COS(=O)(=O)O
not listed: [1] | [9] | [10]
inactive: all other assays above

CNCCS(=O)(=O)O
not listed: [9]
inactive: all other assays above

C=C(C)[C@@H]1CC=C(C)CC1
not listed: [9]
inactive: all other assays above

CC1=C(C(=O)O)N2C(=O)[C@@H](NC(=O)[C@H](N)C3=CCC=CC3)[C@H]2SC1
not listed: [4] | [9]
inactive: all other assays above

Nc1nnnn1-c1ccccc1
not listed: [1] | [9] | [10]
inactive: all other assays above

Cn1c(=O)c2c(ncn2CCO)n(C)c1=O
inactive: [2] | [3] | [5] | [6] | [7] | [8]

CC(=O)OC1CCCCC1C(C)(C)C (stereo unspecified)
not listed: [9]
inactive: all other assays above

CC/C=C\CCOC(=O)c1ccccc1O
not listed: [1] | [9] | [10]
inactive: all other assays above
